# In PubChem BioAssay AID1159580 (chemical genetic matrix, 2015):
# Screen size: about 5,500 compounds; about 2,000 (36%) were called active. Roughly 18% stayed inconclusive and do not appear here. This is one part of the list. A number with no mark means an inactive call. Cut-off read from the data, not from the text of the source: active = normalized growth mostly below about 0.91 (no sharp cut-off); inconclusive = no clear call, values can overlap the other calls; inactive = mostly above about 0.92.
# Assay: chemical genetic growth profiling, strain panel (AID 1159580);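 note: tested at 20 µM; growth read once vehicle control cultures reached saturation at 30 °C; 1 = growth at the plate median or of vehicle wells; lower values mean less growth of the strain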
# Conditions: S. cerevisiae deletion strains, growth OD
smiles,measurement,setting,value
CCCCc1ccc(N=CNO)c(C)c1,normalized growth,"locus YAR019C, strain CDC15, hits give low values",0.985
same,normalized growth,"locus YBL105C, strain PKC1, hits give low values",1.01
same,normalized growth,"locus YBR135W, strain CKS1, hits give low values",0.983
same,normalized growth,"locus YBR136W, strain MEC1, hits give low values",0.976
same,normalized growth,"locus YBR160W, strain CDC28, hits give low values",0.996
same,normalized growth,"locus YDL017W, strain CDC7, hits give low values",0.997
same,normalized growth,"locus YDL028C, strain MPS1, hits give low values",0.974
same,normalized growth,"locus YDL101C, strain DUN1, hits give low values",0.914
same,normalized growth,"locus YDL108W, strain KIN28, hits give low values",0.974
same,normalized growth,"locus YDL132W, strain cdc53, hits give low values",0.977
same,normalized growth,"locus YDL214C, strain PRR2, hits give low values",0.427 (active)
same,normalized growth,"locus YDR052C, strain DBF4, hits give low values",0.995
same,normalized growth,"locus YDR054C, strain cdc34, hits give low values",0.967
same,normalized growth,"locus YDR226W, strain ADK1, hits give low values",0.986
same,normalized growth,"locus YDR477W, strain SNF1, hits give low values",0.463 (active)
same,normalized growth,"locus YER123W, strain YCK3, hits give low values",0.242 (active)
same,normalized growth,"locus YER133W, strain GLC7, hits give low values",0.41 (active)
same,normalized growth,"locus YFL009W, strain cdc4, hits give low values",0.986
same,normalized growth,"locus YFL029C, strain CAK1, hits give low values",0.977
same,normalized growth,"locus YFR003C, strain YPI1, hits give low values",0.99
same,normalized growth,"locus YFR019W, strain FAB1, hits give low values",0.255 (active)
same,normalized growth,"locus YFR028C, strain CDC14, hits give low values",0.967
same,normalized growth,"locus YGR040W, strain KSS1, hits give low values",0.485 (active)
same,normalized growth,"locus YGR052W, strain FMP48, hits give low values",0.246 (active)
same,normalized growth,"locus YGR092W, strain DBF2, hits give low values",0.575
same,normalized growth,"locus YHR030C, strain SLT2, hits give low values",0.225 (active)
same,normalized growth,"locus YHR079C, strain IRE1, hits give low values",0.146 (active)
same,normalized growth,"locus YHR082C, strain KSP1, hits give low values",0.362 (active)
same,normalized growth,"locus YHR205W, strain SCH9, hits give low values",0.475 (active)
same,normalized growth,"locus YIL147C, strain SLN1, hits give low values",0.985
same,normalized growth,"locus YJL095W, strain BCK1, hits give low values",0.178 (active)
same,normalized growth,"locus YJL128C, strain PBS2, hits give low values",0.982
same,normalized growth,"locus YJL157C, strain FAR1, hits give low values",0.45 (active)
same,normalized growth,"locus YJR016C, strain ILV3, hits give low values",0.996
same,normalized growth,"locus YJR066W, strain TOR1 (second series), hits give low values",0.181 (active)
same,normalized growth,"locus YJR066W, strain TOR1, hits give low values",0.236 (active)
same,normalized growth,"locus YKL048C, strain ELM1, hits give low values",0.604 (active)
same,normalized growth,"locus YKL067W, strain YNK1, hits give low values",0.48 (active)
same,normalized growth,"locus YKL101W, strain HSL1, hits give low values",0.488 (active)
same,normalized growth,"locus YKL193C, strain SDS22, hits give low values",0.978
same,normalized growth,"locus YKL203C, strain TOR2, hits give low values",0.391 (active)
same,normalized growth,"locus YLR113W, strain HOG1, hits give low values",0.259 (active)
same,normalized growth,"locus YLR133W, strain CKI1, hits give low values",0.558 (active)
same,normalized growth,"locus YLR403W, strain SFP1, hits give low values",0.465 (active)
same,normalized growth,"locus YML070W, strain DAK1, hits give low values",0.321 (active)
same,normalized growth,"locus YMR001C, strain CDC5, hits give low values",0.982
same,normalized growth,"locus YMR205C, strain PFK2 (second series), hits give low values",0.558 (active)
same,normalized growth,"locus YMR277W, strain FCP1, hits give low values",0.977
same,normalized growth,"locus YNL006W, strain LST8, hits give low values",1
same,normalized growth,"locus YNL020C, strain ARK1, hits give low values",0.529 (active)
same,normalized growth,"locus YNL161W, strain CBK1, hits give low values",0.992
same,normalized growth,"locus YNL183C, strain NPR1, hits give low values",0.229 (active)
same,normalized growth,"locus YNL207W, strain RIO2, hits give low values",0.968
same,normalized growth,"locus YNL222W, strain SSU72, hits give low values",0.985
same,normalized growth,"locus YNL307C, strain MCK1 (second series), hits give low values",0.452 (active)
same,normalized growth,"locus YOL078W, strain AVO1, hits give low values",0.948
same,normalized growth,"locus YOL136C, strain PFK27, hits give low values",0.358 (active)
same,normalized growth,"locus YOR061W, strain CKA2, hits give low values",0.528 (active)
same,normalized growth,"locus YOR119C, strain RIO1, hits give low values",0.332 (active)
same,normalized growth,"locus YOR231W, strain MKK1, hits give low values",0.281 (active)
same,normalized growth,"locus YOR329C, strain SCD5, hits give low values",0.993
same,normalized growth,"locus YPL031C, strain PHO85, hits give low values",0.444 (active)
same,normalized growth,"locus YPL153C, strain RAD53, hits give low values",0.369 (active)
same,normalized growth,"locus YPL204W, strain HRR25, hits give low values",0.418 (active)
same,normalized growth,"locus YPL209C, strain IPL1, hits give low values",0.993
same,normalized growth,"locus YPL256C, strain CLN2, hits give low values",0.267 (active)
same,normalized growth,"locus YPR025C, strain CCL1, hits give low values",0.993
same,normalized growth,"locus YPR106W, strain ISR1, hits give low values",0.989
same,normalized growth,"locus YPR111W, strain DBF20, hits give low values",0.995
same,normalized growth,"strain NNK1, hits give low values",0.974
same,normalized growth,"strain TSCII, hits give low values",0.964
